Holding throughout (experiment): DAPPL (digital affinity profiling via proximity ligation, sequencing); 10 mM Tris-HCl pH 7.5, 50 mM NaCl, 1 mM DTT, 4% glycerol, room temperature, 30 min; GST-TFs on glutathione beads, 16-mer random dsDNA library, 0.1% formaldehyde crosslink after washing; high values mean tight binding
Holding throughout (details): protein: recombinant; tags: N-terminal GST; dsDNA, one strand shown

For one assay, the target named is T1, ERF (Homo sapiens, UniProt P50548 1-548).
T1 sequence: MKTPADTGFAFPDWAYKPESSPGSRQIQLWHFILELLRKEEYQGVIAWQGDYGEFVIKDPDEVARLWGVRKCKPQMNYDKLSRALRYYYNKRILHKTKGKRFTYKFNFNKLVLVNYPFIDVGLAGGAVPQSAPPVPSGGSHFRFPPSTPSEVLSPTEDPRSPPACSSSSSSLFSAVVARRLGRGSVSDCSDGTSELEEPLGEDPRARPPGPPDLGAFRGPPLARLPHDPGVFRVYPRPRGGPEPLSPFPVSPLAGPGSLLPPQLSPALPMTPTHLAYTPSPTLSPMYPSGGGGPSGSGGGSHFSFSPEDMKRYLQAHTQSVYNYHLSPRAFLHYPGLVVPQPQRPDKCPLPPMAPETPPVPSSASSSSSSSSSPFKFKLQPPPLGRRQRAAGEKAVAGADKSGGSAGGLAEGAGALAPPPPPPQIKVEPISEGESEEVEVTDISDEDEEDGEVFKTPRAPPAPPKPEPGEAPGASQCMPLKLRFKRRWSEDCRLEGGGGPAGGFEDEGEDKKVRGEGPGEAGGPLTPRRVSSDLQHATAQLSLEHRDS
Put shortly: (§1)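 Yeast served to express human transcription factors as GST fusions, which were then captured on glutathione beads and labelled with DNA barcodes. Pooled with a tag-only sample, they were incubated with 200 nmole of a 16-mer random double-stranded DNA library for 30 min at room temperature in Tris/NaCl/DTT/glycerol buffer, washed, crosslinked with 0.1% formaldehyde, ligated by proximity, amplified by PCR and sequenced. Dividing each hexamer's read frequency for a factor by its frequency for the tag-only sample gives the binding signal.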

The target of the next assay is T2, ETV3L (Homo sapiens, UniProt Q6ZN32 1-361).
T2 sequence: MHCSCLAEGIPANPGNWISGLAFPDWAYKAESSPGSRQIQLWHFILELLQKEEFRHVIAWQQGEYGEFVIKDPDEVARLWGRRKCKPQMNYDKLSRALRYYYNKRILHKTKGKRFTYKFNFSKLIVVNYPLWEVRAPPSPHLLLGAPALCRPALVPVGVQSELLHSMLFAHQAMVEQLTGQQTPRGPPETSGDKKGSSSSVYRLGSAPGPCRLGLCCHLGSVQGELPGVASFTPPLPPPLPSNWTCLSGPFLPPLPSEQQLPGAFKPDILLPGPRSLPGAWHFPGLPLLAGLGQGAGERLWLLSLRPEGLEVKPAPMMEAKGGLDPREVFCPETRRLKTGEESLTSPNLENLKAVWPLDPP
Put shortly: as §1

For another assay, the target named is T3, ETS2 (Homo sapiens, UniProt P15036 1-469).
T3 sequence: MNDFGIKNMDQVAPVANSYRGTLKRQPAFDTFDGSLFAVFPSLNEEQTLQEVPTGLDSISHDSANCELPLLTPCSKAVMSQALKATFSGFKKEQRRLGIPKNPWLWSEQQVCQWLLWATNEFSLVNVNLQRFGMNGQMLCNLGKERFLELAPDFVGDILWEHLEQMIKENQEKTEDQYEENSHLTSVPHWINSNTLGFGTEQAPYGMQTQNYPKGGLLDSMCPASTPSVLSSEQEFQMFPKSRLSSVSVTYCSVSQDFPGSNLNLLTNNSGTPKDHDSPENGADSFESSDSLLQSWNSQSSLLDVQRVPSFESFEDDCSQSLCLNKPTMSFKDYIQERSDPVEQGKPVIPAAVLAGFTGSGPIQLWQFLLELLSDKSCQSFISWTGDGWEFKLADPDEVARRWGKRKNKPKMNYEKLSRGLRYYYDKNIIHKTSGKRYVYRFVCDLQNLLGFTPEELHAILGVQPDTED
Put shortly:
as §1

In a further assay the target is T4, SPDEF (Homo sapiens, UniProt O95238 1-335).
T4 sequence: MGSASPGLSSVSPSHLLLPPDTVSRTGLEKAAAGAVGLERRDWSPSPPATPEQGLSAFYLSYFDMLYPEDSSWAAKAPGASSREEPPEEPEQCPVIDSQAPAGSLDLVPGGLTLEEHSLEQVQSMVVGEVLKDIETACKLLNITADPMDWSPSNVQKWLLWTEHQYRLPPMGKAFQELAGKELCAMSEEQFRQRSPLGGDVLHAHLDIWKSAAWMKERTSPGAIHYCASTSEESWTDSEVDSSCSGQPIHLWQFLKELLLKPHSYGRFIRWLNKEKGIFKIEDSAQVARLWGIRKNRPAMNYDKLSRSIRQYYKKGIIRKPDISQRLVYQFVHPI
The essentials: as §1

In another assay the target is T5, ETV7 (Homo sapiens, UniProt Q9Y603 1-341).
T5 sequence: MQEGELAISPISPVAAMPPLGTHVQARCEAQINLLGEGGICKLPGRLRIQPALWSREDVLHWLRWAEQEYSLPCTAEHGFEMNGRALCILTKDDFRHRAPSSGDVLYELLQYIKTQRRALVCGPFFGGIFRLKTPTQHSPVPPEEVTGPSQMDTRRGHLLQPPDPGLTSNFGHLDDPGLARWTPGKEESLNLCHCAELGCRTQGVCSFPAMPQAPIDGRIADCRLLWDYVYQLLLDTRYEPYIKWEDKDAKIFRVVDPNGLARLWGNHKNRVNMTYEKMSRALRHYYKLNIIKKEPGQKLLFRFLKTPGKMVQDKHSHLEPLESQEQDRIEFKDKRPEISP
Put shortly:
as §1

Another assay deals with T6, ELF5 (Homo sapiens, UniProt Q9UKW6-2 1-255).
T6 sequence: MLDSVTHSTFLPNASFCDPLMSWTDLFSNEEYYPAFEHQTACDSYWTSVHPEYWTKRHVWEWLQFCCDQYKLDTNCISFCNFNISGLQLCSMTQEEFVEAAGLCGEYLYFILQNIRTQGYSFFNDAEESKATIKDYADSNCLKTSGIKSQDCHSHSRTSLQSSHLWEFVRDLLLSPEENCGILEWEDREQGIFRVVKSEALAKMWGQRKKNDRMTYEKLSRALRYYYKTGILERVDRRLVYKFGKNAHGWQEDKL
Put shortly: as §1

A further assay has as its target T7, ETV3 (Homo sapiens, UniProt P41162-2 1-143).
T7 sequence: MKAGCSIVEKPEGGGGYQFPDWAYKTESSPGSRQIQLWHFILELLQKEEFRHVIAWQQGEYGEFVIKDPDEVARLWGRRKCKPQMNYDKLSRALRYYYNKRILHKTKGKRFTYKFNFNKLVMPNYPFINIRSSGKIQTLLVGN
Put shortly:
as §1

In a further assay the target is ETV6 (Homo sapiens, UniProt P41212 1-452). The essentials:
as §1

ETV6, sequence (P41212 whole entry): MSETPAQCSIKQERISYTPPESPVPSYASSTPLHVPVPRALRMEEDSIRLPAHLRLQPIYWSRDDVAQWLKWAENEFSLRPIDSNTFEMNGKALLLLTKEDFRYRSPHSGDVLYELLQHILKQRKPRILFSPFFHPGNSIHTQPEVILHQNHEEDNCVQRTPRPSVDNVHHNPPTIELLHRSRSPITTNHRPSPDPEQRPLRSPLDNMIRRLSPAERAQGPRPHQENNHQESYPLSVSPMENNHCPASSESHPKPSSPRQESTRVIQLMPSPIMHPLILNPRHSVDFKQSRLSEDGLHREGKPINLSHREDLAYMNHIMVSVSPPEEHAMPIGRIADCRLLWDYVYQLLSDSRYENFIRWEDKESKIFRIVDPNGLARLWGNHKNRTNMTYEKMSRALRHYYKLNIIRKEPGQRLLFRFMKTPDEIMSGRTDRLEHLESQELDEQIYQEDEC

Turning to TCGTTC, the binding signal in the assay with ERF is 1.36 fold enrichment (6-mer frequency, TF over GST control); in the assay with ETV3L, 1.25 fold enrichment (6-mer frequency, TF over GST control); with ETS2, 1.2 fold enrichment (6-mer frequency, TF over GST control); with SPDEF, 1.3 fold enrichment (6-mer frequency, TF over GST control); with ETV7 it was 1.15 fold enrichment (6-mer frequency, TF over GST control); in the assay with ELF5, 1.27 fold enrichment (6-mer frequency, TF over GST control). Also, the binding signal with ETV3 is 1.26 fold enrichment (6-mer frequency, TF over GST control); with ETV6 it was 1.29 fold enrichment (6-mer frequency, TF over GST control).

GTATTC: the binding signal in the assay with ERF is 1.29 fold enrichment (6-mer frequency, TF over GST control); with ETV3L, 1.25 fold enrichment (6-mer frequency, TF over GST control); with ETS2, 1.33 fold enrichment (6-mer frequency, TF over GST control); in the assay with SPDEF it was 1.21 fold enrichment (6-mer frequency, TF over GST control); with ETV7 it was 1.34 fold enrichment (6-mer frequency, TF over GST control); in the assay with ELF5, 1.31 fold enrichment (6-mer frequency, TF over GST control). Besides, the binding signal in the assay with ETV3 is 1.34 fold enrichment (6-mer frequency, TF over GST control); with ETV6, 1.28 fold enrichment (6-mer frequency, TF over GST control).

Consider TAATGG, for which the binding signal is 1.17 fold enrichment (6-mer frequency, TF over GST control) with ERF; 1.23 fold enrichment (6-mer frequency, TF over GST control) with ETV3L; 1.28 fold enrichment (6-mer frequency, TF over GST control) in the assay with ETS2; 1.22 fold enrichment (6-mer frequency, TF over GST control) with SPDEF; 1.2 fold enrichment (6-mer frequency, TF over GST control) in the assay with ETV7; 1.32 fold enrichment (6-mer frequency, TF over GST control) in the assay with ELF5. Besides, the binding signal with ETV3 is 1.28 fold enrichment (6-mer frequency, TF over GST control); with ETV6 it was 1.31 fold enrichment (6-mer frequency, TF over GST control).

As for CCCTCA, the binding signal with ERF is 1.18 fold enrichment (6-mer frequency, TF over GST control); with ETV3L, 1.18 fold enrichment (6-mer frequency, TF over GST control); with ETS2, 1.14 fold enrichment (6-mer frequency, TF over GST control); with SPDEF, 1.2 fold enrichment (6-mer frequency, TF over GST control); with ETV7 it was 1.07 fold enrichment (6-mer frequency, TF over GST control); with ELF5 it was 1.14 fold enrichment (6-mer frequency, TF over GST control). The binding signal with ETV3 was 1.12 fold enrichment (6-mer frequency, TF over GST control); with ETV6, 1.09 fold enrichment (6-mer frequency, TF over GST control).

Consider CCACTC, for which the binding signal is 1.13 fold enrichment (6-mer frequency, TF over GST control) in the assay with ERF; 1.28 fold enrichment (6-mer frequency, TF over GST control) in the assay with ETV3L; 1.21 fold enrichment (6-mer frequency, TF over GST control) with ETS2; 1.26 fold enrichment (6-mer frequency, TF over GST control) with SPDEF; 1.21 fold enrichment (6-mer frequency, TF over GST control) in the assay with ETV7; 1.19 fold enrichment (6-mer frequency, TF over GST control) in the assay with ELF5. Besides, the binding signal is 1.14 fold enrichment (6-mer frequency, TF over GST control) in the assay with ETV3 and 1.13 fold enrichment (6-mer frequency, TF over GST control) with ETV6.

In the case of GTTTTC, the binding signal is 1.34 fold enrichment (6-mer frequency, TF over GST control) with ERF; 1.27 fold enrichment (6-mer frequency, TF over GST control) with ETV3L; 1.16 fold enrichment (6-mer frequency, TF over GST control) with ETS2; 1.08 fold enrichment (6-mer frequency, TF over GST control) with SPDEF; 1.36 fold enrichment (6-mer frequency, TF over GST control) with ETV7; 1.31 fold enrichment (6-mer frequency, TF over GST control) with ELF5. Moreover, the binding signal was 1.29 fold enrichment (6-mer frequency, TF over GST control) with ETV3 and 1.23 fold enrichment (6-mer frequency, TF over GST control) in the assay with ETV6.

As for GTTTAT, the binding signal with ERF was 1.17 fold enrichment (6-mer frequency, TF over GST control); with ETV3L, 1.26 fold enrichment (6-mer frequency, TF over GST control); with ETS2 it was 1.1 fold enrichment (6-mer frequency, TF over GST control); in the assay with SPDEF, 1.11 fold enrichment (6-mer frequency, TF over GST control); in the assay with ETV7 it was 1.19 fold enrichment (6-mer frequency, TF over GST control); with ELF5, 1.14 fold enrichment (6-mer frequency, TF over GST control). The binding signal is 1.1 fold enrichment (6-mer frequency, TF over GST control) with ETV3 and 1.18 fold enrichment (6-mer frequency, TF over GST control) with ETV6.

In the case of TCCACT, the binding signal is 1.42 fold enrichment (6-mer frequency, TF over GST control) with ERF; 1.49 fold enrichment (6-mer frequency, TF over GST control) with ETV3L; 1.45 fold enrichment (6-mer frequency, TF over GST control) with ETS2; 1.37 fold enrichment (6-mer frequency, TF over GST control) in the assay with SPDEF; 1.4 fold enrichment (6-mer frequency, TF over GST control) with ETV7; 1.42 fold enrichment (6-mer frequency, TF over GST control) with ELF5. The binding signal in the assay with ETV3 was 1.41 fold enrichment (6-mer frequency, TF over GST control); with ETV6, 1.39 fold enrichment (6-mer frequency, TF over GST control).
